Test results as given in PubChem BioAssay (NCATS).
Unmarked numbers belong to inactive results. Records with an inconclusive call do not appear. For some of these results: Entries with a potency or affinity are not part of this list. Calls of active or inactive are those of the source. Unless noted, the rule behind the calls is not given here.

Tests used:
[1] = Ebola virus entry assay, green fluorescence channel
[2] = Ebola virus entry assay, blue channel fluorescence
[3] = Ebola virus entry assay, ratio channel
[4] = Ebola virus entry assay, reporter ratio channel; Channel type: primary
[5] = qHTS assay for measurement of the activity of small molecule inhibitors on Zika virus induced Caspase-3 activity in human iPSC derived neural progenitor cells (hNPCs) (AID 1224857; active = well fitted inhibition curve with a large enough effect; note: % of control where 0% means no effect; nearly all actives have a fitted effect of over 65% in size); conditions: hNPCs ZIKV-induced caspase-3/7, Caspase-Glo luminescence, 6 h; series mostly up to 45.7 µM
Summary of the method: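 Values are percent inhibition of virus-induced caspase-3/7 signal, scaled between uninfected cells and ZIKV-infected cells. Infection used 2 FFU/cell for 6 h after 1 h compound exposure.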

[6] = qHTS assay for measurement of the activity of small molecule inhibitors on Zika virus induced Caspase-3 activity in human astrocytoma cells (AID 1224859; active = well fitted inhibition curve with a large enough effect;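 note: plate controls were ZIKV-infected untreated cells for no effect and uninfected cells for full effect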); conditions: SNB-19 ZIKV-induced caspase-3/7, luminescence, 6 h; series mostly up to 45.7 µM
Summary of the method: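 Compound added 1 h pre-infection; ZIKV 2 FFU/cell on SNB-19 cells, 6 h, 37 C/5% CO2. Caspase-Glo 3/7 luminescence; values as % inhibition of ZIKV-induced caspase activity.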
Throughout, for efficacy: 0% is about no effect.

| SMILES | efficacy [1] [%] | AC50 [2] | AC50 [3] | AC50 [4] | Potency [5] | outcome [6] | outcome [3] | outcome [2] | outcome [4] |
| --- | --- | --- | --- | --- | --- | --- | --- | --- | --- |
| CCOC(=O)C1(c2ccccc2)CCN(CCc2ccc(N)cc2)CC1 | 105 | 28.2 µM (active) | 20 µM (active) | 20 µM (active) | inactive | inactive | – | – | – |
| Clc1ccc(CO/N=C(\Cn2ccnc2)c2ccc(Cl)cc2Cl)c(Cl)c1 | -155 | 28.2 µM (active) | – | 31.6 µM (active) | inactive | inactive | inactive | – | – |
| C=CCN1CC[C@]23CCCC[C@H]2[C@H]1Cc1ccc(O)cc13 | 55.2 | 39.8 µM (active) | – | 39.8 µM (active) | inactive | inactive | inactive | – | – |
| CCC(OC(C)=O)C(CC(C)NC)(c1ccccc1)c1ccccc1 (stereo unspecified) | -236 | 3.98 µM (active) | 2.51 µM (active) | 2.51 µM (active) | inactive | inactive | – | – | – |
| O=C(N[C@@H]1N=C(c2ccccc2F)c2cccc3c2N(CC3)C1=O)c1cc2ccccc2[nH]1 | -148 | 25.1 µM (active) | 15.8 µM (active) | 15.8 µM (active) | inactive | inactive | – | – | – |
| CC[C@H]1C[C@@H]2C[C@H]3c4[nH]c5ccc(OC)cc5c4CCN(C2)[C@@H]13 | 66.1 | 31.6 µM (active) | 39.8 µM (active) | 39.8 µM (active) | inactive | inactive | – | – | – |
| CC(CC(C#N)(c1ccccc1)c1ccccc1)N(C)C (stereo unspecified) | 77.3 | 15.8 µM (active) | 14.1 µM (active) | 14.1 µM (active) | inactive | inactive | – | – | – |
| CCCCCCCCCCCC[N+](C)(C)CCOc1ccccc1 | -194 | 39.8 µM (active) | 25.1 µM (active) | 25.1 µM (active) | inactive | inactive | – | – | – |
| Clc1ccc(CSC(Cn2ccnc2)c2ccc(Cl)cc2Cl)cc1 (stereo unspecified) | -183 | 5.62 µM (active) | 4.47 µM (active) | 4.47 µM (active) | inactive | inactive | – | – | – |
| CCN(CC)Cc1nccn1-c1ccc([N+](=O)[O-])cc1C(=O)c1ccccc1Cl | 96.4 | 39.8 µM (active) | – | 39.8 µM (active) | inactive | inactive | inactive | – | – |
| Cc1nnc2n1-c1sc(CCC(=O)N3CCOCC3)cc1C(c1ccccc1Cl)=NC2 | 52.3 | – | – | – | inactive | inactive | inactive | inactive | inactive |
| C[C@H](N)[C@H](O)c1ccc(O)c(O)c1 | 56.6 | 5.62 µM (active) | 4.47 µM (active) | 4.47 µM (active) | – | inactive | – | – | – |
| CCN(CC)CCOC(=O)C(C)(c1ccccc1)c1ccccc1 | 52.6 | 8.91 µM (active) | 10 µM (active) | 10 µM (active) | inactive | inactive | – | – | – |
| CC1COC2(c3ccccc3Cl)c3cc(Cl)ccc3NC(=O)CN12 (stereo unspecified) | 68 | 28.2 µM (active) | 28.2 µM (active) | 28.2 µM (active) | inactive | inactive | – | – | – |
| CCC1(c2cccc(O)c2)CCCCN(C)C1 (stereo unspecified) | 34.9 | 20 µM (active) | – | 39.8 µM (active) | inactive | inactive | inactive | – | – |
| c1ccc2nc(N3CCNCC3)ccc2c1 | 106 | 39.8 µM (active) | 35.5 µM (active) | 35.5 µM (active) | inactive | inactive | – | – | – |
| O=C(CCCN1CCC(n2c(=O)[nH]c3ccccc32)CC1)c1ccc(F)cc1 | 109 | 25.1 µM (active) | 25.1 µM (active) | 25.1 µM (active) | – | inactive | – | – | – |
| CN1CCC(N(Cc2ccccc2)c2ccccc2)CC1 | 45.7 | 7.08 µM (active) | 4.47 µM (active) | 4.47 µM (active) | inactive | inactive | – | – | – |
